HT1080 IDH1KD tx: kills HT-1080 cells with IDH1 knockdown; HT-1080 IDH1 knockdown viability, ATP luminescence, 48 h; Potency, µM (top dose mostly 46.1 µM), most hits filed as cytotoxic; 360,000 compounds, 2% hits
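HT-1080-IDH1KD cells (IDH1 knocked down), 750/well in RPMI with 5% FBS, treated with compound 48 h at 37 degrees C. Viability by CellTiter-Glo luminescence, normalised to DMSO and no-cell wells; concentration-response curves classed.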
KB-3-1 tox: KB-3-1 parental cell cytotoxicity; 400,000 compounds, 1.4% hits; Potency, µM (highest dose often 46.1 µM), actives largely listed as cytotoxic; AID 1347075; KB-3-1 viability, CellTiter-Glo ATP luminescence, 72 h; further: nearly all actives have a fitted effect of over 60% in size
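Here the drug-naive KB-3-1 line serves as comparator for MDR sub-line selectivity; cells received compound titrations, 72 h at 37 °C, then CellTiter-Glo readout.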
KB-V1 MDR tox: KB-V1 MDR subline cytotoxicity; KB-V1 MDR cells viability, CellTiter-Glo, 72 h; Potency, µM (titrated, usually from 46.1 µM), most hits filed as cytotoxic; 400,000 compounds, 3.4% hits; AID 1347076; further: nearly all actives have a fitted effect of over 60% in size
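KB-V1, DMEM (no phenol red) + 10% FBS; cpd pin-transferred, titration series; 72 h, 37 degrees C; CellTiter-Glo, luminescence. Data normalized, curve-fit.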
DT40 TDP1 CPT: DT40-hTDP1 cell growth loss with CPT; chicken DT40 Tdp1-/-;hTDP1 cells + 20 nM CPT, ATP luminescence, 48 h; Potency, µM (highest dose often 46.2 µM), usual class: inhibitors; 420,000 compounds, 12% hits; AID 686979; further: nearly all actives have a fitted effect of over 55% in size
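Chicken DT40 Tdp1-/- cells complemented with human TDP1, 400 cells/well, exposed to compounds plus 20 nM camptothecin for at least 48 h at 37 C; viability read as ATP content by CellTiter-Glo luminescence.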
HT1080NT lethal: kills 2HG-producing HT-1080-NT fibrosarcoma cells. HT-1080-NT fibrosarcoma viability, CellTiter-Glo ATP luminescence, 48 h. Potency, µM (doses to about 46.1 µM), usual class: cytotoxic. 360,000 compounds, 1.6% hits. AID 686970;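 further: NT is the 2HG producing partner of a matched IDH1 knockdown line; nearly all actives have a fitted effect of over 55% in size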
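Luminescent CellTiter-Glo readout after 48 hours of compound exposure at 37 degrees C defined viability of HT-1080-NT cells. Activity was normalized to DMSO wells and cell-free media wells; concentration-response curves were fitted and assigned curve classes.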
TDP1 cell noCPT: qHTS for Inhibitors of human tyrosyl-DNA phosphodiesterase 1 (TDP1): qHTS in cells in absence of CPT; 420,000 compounds, 15% hits; DT40 Tdp1-/- hTDP1 cells, no CPT, ATP luminescence, 48 h; Potency, µM (top dose mostly 46.2 µM), actives largely listed as inhibitors; further: nearly all actives have a fitted effect of over 55% in size
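Growth of hTDP1-complemented DT40 Tdp1-knockout cells is measured by ATP luminescence after at least 48 hr compound exposure at 37 °C, with DMSO substituting for the 20 nM CPT used in the parallel screen.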
Large screens that a line does not name were inactive. Rows were chosen to be rich in hits. Some 19% of all compounds tested hit in one or more screens of this group. The call rests on the fitted dose curve; in most records, active means well fitted curve in the direction sought with a large enough effect; inconclusive means small, poorly fitted or top-dose-only effect, or another doubt; inactive means no such curve, though single readings can be large; an effect the other way counts as inactive or inconclusive.

COc1cccc(C=Nc2cccc3c(=O)[nH][nH]c(=O)c23)c1O	none
Cc1cc(C)n(CCC(=O)N/N=C/c2ccccc2O)n1	KB-3-1 tox inconclusive, KB-V1 MDR tox 8.2µM, DT40 TDP1 CPT 12µM, TDP1 cell noCPT 12µM
CC(O)(COc1ccccc1)c1ccc2c(c1)CN(Cc1cccc3ncccc13)CCO2 (centres undefined)	TDP1 cell noCPT inconclusive (no result: HT1080 IDH1KD tx, KB-3-1 tox, KB-V1 MDR tox, HT1080NT lethal)
Cn1c(=O)n(C)c2cc(NS(=O)(=O)c3ccccc3)ccc21	DT40 TDP1 CPT inconclusive
N#Cc1ccccc1Oc1ccccc1C=O	DT40 TDP1 CPT inconclusive, TDP1 cell noCPT 16.4µM
CC(=O)Nc1nnc([N+](=O)[O-])s1	DT40 TDP1 CPT 18µM, TDP1 cell noCPT 18µM
COc1ccc(C(=O)NCCCNC(=O)c2cccnc2)cc1Br	HT1080 IDH1KD tx 10µM, DT40 TDP1 CPT inconclusive, HT1080NT lethal inconclusive
O=C(NCCc1ccccc1)/C(=C/c1ccco1)c1ccccc1	DT40 TDP1 CPT 25.9µM, TDP1 cell noCPT inconclusive
COc1ccc(NC(=O)CCNC(=O)c2ccco2)cc1Cl	none
CCc1nn(CC(=O)NCCc2ccc(OC)c(OC)c2)c(=O)c2cc3occc3n12	DT40 TDP1 CPT inconclusive (no result: HT1080 IDH1KD tx, HT1080NT lethal)
O=C(/C=C/[C@H]1O[C@@H](n2ccc(=O)[nH]c2=O)[C@H](O)[C@@H]1O)NC(c1ccccc1)c1ccccc1	none
COc1cc(C(=O)O/N=C(\N)c2ccncc2)cc(OC)c1OC	DT40 TDP1 CPT inconclusive, TDP1 cell noCPT inconclusive
O=C(Nc1ccccc1)C1Cc2c(-c3ccc(Cl)cc3)ccnc2O1 (centres undefined)	KB-V1 MDR tox inconclusive, DT40 TDP1 CPT inconclusive, TDP1 cell noCPT inconclusive
OCc1nc2ccccc2n1/N=C/c1cccs1	none
c1ccc(COc2ccccc2CNC23CC4CC(CC(C4)C2)C3)cc1	HT1080 IDH1KD tx 16µM, KB-3-1 tox inconclusive, KB-V1 MDR tox inconclusive, DT40 TDP1 CPT 18µM, HT1080NT lethal 13µM, TDP1 cell noCPT 15µM
CCCCn1c(N)c(N(CCOC)C(=O)COC(=O)COc2ccccc2C#N)c(=O)[nH]c1=O	KB-V1 MDR tox inconclusive
COc1ccc(C2=Nc3ccccc3N(C(=O)c3cccnc3)C2C(=O)NC(C)(C)C)cc1 (centres undefined)	none
COc1cc(NC(=O)C2CC(c3ccccc3Cl)=NO2)cc(OC)c1OC (centres undefined)	KB-V1 MDR tox inconclusive, DT40 TDP1 CPT 16.4µM, HT1080NT lethal inconclusive, TDP1 cell noCPT 23.1µM
O=C(c1ccc2[nH]c3c(c2c1)CCCC3)N1CCN(c2ccc(F)cc2)CC1	KB-V1 MDR tox inconclusive, DT40 TDP1 CPT 23µM, TDP1 cell noCPT inconclusive
COc1cc2c(cc1OC)[C@@H]1Cc3ccc(OC)c(OC)c3CN1CC2	TDP1 cell noCPT inconclusive
N=c1c2c(-c3ccccc3)c(-c3ccccc3)n(Cc3ccco3)c2ncn1CCCn1ccnc1	HT1080 IDH1KD tx inconclusive, KB-3-1 tox inconclusive, KB-V1 MDR tox 16µM, DT40 TDP1 CPT 18µM, HT1080NT lethal inconclusive, TDP1 cell noCPT 18µM
O=C(CN1CCOCC1)Nc1ccc(-c2nc3ccccc3[nH]2)cc1	KB-V1 MDR tox inconclusive
CC(=O)c1c(C)[nH]c(C(=O)OCC(=O)Nc2ccc(Cl)c(S(=O)(=O)N(C)C)c2)c1C	HT1080 IDH1KD tx 23.1µM, KB-3-1 tox inconclusive, KB-V1 MDR tox inconclusive, DT40 TDP1 CPT 7.31µM, HT1080NT lethal inconclusive, TDP1 cell noCPT 9.2µM
COc1cccc(C(O)c2nc(-c3ccccc3C)cs2)c1 (centres undefined)	DT40 TDP1 CPT inconclusive, TDP1 cell noCPT 18.4µM
COCCOC(=O)C1=C(C)NC(=S)NC1/C=C/c1ccccc1 (centres undefined)	TDP1 cell noCPT inconclusive
OC(c1ccc(F)cc1)c1nc(-c2csc3ccccc23)cs1 (centres undefined)	KB-V1 MDR tox inconclusive, DT40 TDP1 CPT 18µM, HT1080NT lethal inconclusive, TDP1 cell noCPT 26µM
CN(CC1CCCO1)S(=O)(=O)c1ccc(C(=O)Nc2ccc3c(c2)OCO3)cc1 (centres undefined)	DT40 TDP1 CPT inconclusive, TDP1 cell noCPT inconclusive
O=C(CCc1nc2ccccc2[nH]1)Nc1ccccc1	HT1080 IDH1KD tx inconclusive

Compound activity as filed in PubChem BioAssay.
